FBW7 activator – human FBW7 E3 ligase activation, primary screen. Q969H0. AID 1259310. AlphaScreen FBW7–phospho-cyclin E peptide binding, activator screen. normalized activity (activation), % at 26.1 µM. 650,000 tested, 0.13% active; in the data active means normalized activity above about 1.9%;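 further: purified mutant Fbw7 with reduced substrate affinity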
Target sequence (Q969H0 whole entry, looked up): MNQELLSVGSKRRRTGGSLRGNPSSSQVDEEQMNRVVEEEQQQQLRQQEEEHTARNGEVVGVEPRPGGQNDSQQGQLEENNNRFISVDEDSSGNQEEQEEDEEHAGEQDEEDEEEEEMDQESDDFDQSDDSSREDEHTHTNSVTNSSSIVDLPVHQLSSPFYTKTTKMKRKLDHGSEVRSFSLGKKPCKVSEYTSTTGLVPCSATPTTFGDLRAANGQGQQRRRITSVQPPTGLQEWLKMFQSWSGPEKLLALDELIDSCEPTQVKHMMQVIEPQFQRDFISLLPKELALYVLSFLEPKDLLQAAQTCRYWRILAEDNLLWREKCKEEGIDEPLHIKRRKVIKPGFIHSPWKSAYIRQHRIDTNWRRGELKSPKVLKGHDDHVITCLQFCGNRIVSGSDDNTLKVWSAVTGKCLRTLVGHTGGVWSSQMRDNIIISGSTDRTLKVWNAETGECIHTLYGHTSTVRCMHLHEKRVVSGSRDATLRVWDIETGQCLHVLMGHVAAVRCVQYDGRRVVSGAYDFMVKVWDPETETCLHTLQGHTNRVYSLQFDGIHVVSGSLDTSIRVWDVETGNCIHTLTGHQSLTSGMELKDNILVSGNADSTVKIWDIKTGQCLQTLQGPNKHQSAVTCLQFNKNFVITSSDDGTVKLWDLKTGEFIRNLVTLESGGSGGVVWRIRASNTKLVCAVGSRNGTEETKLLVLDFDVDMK
TEAD-YAP block – TEAD-YAP interaction inhibition | inhibition, % at 9.12 µM | 640,000 tested, 1.4% active | AID 1259422 | HEK-TIYL cells, TEAD-Gal4/YAP UAS-luciferase luminescence; in the data active means inhibition above about 32%;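 further: 0% = median of test compound wells and 100% = reference inhibitor wells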
MITF primary – blocks human microphthalmia-associated transcription factor; AlphaScreen MITF homodimerization, bead proximity signal; inhibition, % at 2.6 µM; 650,000 tested, 0.91% active; O75030; in the data active means inhibition above about 50%;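 further: 0% = vehicle wells with protein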
GPR151 ag – activates the human receptor GPR151. PathHunter beta-arrestin GPR151 cells, luminescence. activation, % at 11.2 µM. 650,000 tested, 1% active. AID 1508602; in the data active means activation above about 4.9%;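 further: 0% = median of compound wells and 100% = cells with positive control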
GPR151 confirm – confirmation of human GPR151 activators; activation, % at 11.2 µM; GPR151 PathHunter beta-arrestin cells, luminescence, 90 min; % of EA-reagent control over plate median; shares compounds with GPR151 ag; 6,700 tested, under 10 active;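 active means mean percent activation across replicates above the confirmation screen cutoff of 4.91%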
GPR119 counter – counter-screen for GPR151 activators: effect on human GPR119; shares compounds with GPR151 ag; GPR119 PathHunter beta-arrestin cells, luminescence, 90 min; 0 = compound-well median, 100 = enzyme-acceptor control; activation, % at 11.2 µM; 6,700 tested, 0.3% active; AID 1508611;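 active means mean percent activation in the counterscreen above 29.09%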;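 further: counterscreen on off-target GPR119 to flag nonselective hits from the GPR151 activator screen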
The depositor's hits bear a star; . = no result shown; ! = not active in a repeat. Compounds with a hit are over-represented: about 3.5% of the library has one in this group of screens.

SMILES	FBW7 activator	TEAD-YAP block	MITF primary	GPR151 ag	GPR151 confirm	GPR119 counter
O=C(CCC(=O)c1ccc(Oc2ccccc2)cc1)Nc1cccnc1	0	4	-25	6.8*	-1	5
COc1cccc(-c2csc(N3CCN(CC(=O)Nc4ccc(F)cc4)CC3)n2)c1	0	0	31	2	.	.
O=C1ON=C(c2ccccc2)/C1=C/C=C/c1ccco1	0	-8	38	-1	.	.
Cn1ccnc1SCCNC(=O)CC1C(=O)NCCN1CC1CCCCC1 (stereo not given)	0	10	15	7.6*	0	6
CCC(C)c1ccc(NC(=S)NN2CCOCC2)cc1 (stereo not given)	0	-53	21	23*	0	9
CCCCC1CN(CCC(=O)NCc2c(C)nn(CC)c2C)Cc2ccccc2O1 (stereo not given)	0	6	7	7.5*	2	11
COc1cc(C(=O)O/N=C(\N)c2ccc(Br)cc2)cc(OC)c1OC	0	0	13	6.6*	0	-10
COc1cccc(CC(=O)Nc2ccc3ccccc3c2)c1	0	7	-1	-2	.	.
CCCC(=O)Nc1ccccc1NC(=O)Cc1ccc(OC)cc1	0	0	16	5.4*	0	-12
N#Cc1cc2cc3c(cc2nc1SCC(=O)Nc1ccc(F)cc1)OCCO3	0	7	-8	6.2*	0	-10
COc1ccc(Br)cc1C1=N/C(=C\c2cccc(OC)c2OC)C(=O)O1	0	-8	19	6.8*	1	9
COc1ccccc1/C=N/NC(=O)NC12CC3CC(CC(C3)C1)C2	0	9	10	-1	.	.
CCCCn1c(C)c(Cc2ccccc2)[nH]c1=O	0	9	-12	6.1*	0	0
COc1ccccc1CNC(=O)COc1cccc(C)c1	0	3	14	-1	.	.
N#Cc1cccc(C(=O)NC2CCCC2)c1	0	10	-3	5.2*	3	5
O=c1[nH]c(CSc2nnc(Nc3ccccc3F)s2)nc2ccccc12	0	-1	-19	7.2*	0	4
CN(C)c1cccc(-c2nc(-c3cc4ccccc4o3)cnc2N)c1	0	-4	-15	1	.	.
COc1cc(-c2cncc(-c3ccccc3N(C)C)n2)cc(OC)c1OC	0	-3	-8	0	.	.
c1ccc(CNc2ccnc3c(-c4cccc5ccccc45)cnn23)nc1	0	4	-12	0	.	.
CCn1c(CSCc2ccc(F)cc2)nnc1SCC(=O)Nc1nc(C)cs1	0	9	-11	0	.	.
COc1cccc(C(=O)N2CC[C@@H]3[C@H](CCCN3C(=O)c3cccs3)C2)c1	0	-2	3	0	.	.
Cc1ccc(OCC(=O)Nc2nnc(S(=O)(=O)NCc3ccccc3)s2)cc1	0	-26	-9	8.7*	1	-1
Cc1cc(NC(=O)C(N)=O)ccc1Br	0	4	3	5.0*	0	4
Cc1ccc(NC(=O)c2nn3c(c2Br)NC(c2cccs2)CC3C(F)(F)F)cc1C (stereo not given)	0	-1	0	7.1*	0	0
CCCCn1c(SCCN2CCCCC2)nnc1-c1ccncc1	0	5	-4	-1	.	.
SMILES	FBW7 activator	TEAD-YAP block	MITF primary	GPR151 ag	GPR151 confirm	GPR119 counter
Cc1noc(CNC(=O)c2ccc3ccccc3n2)n1	0	-8	10	5.4*	0	-8
Cc1ccc(CNS(=O)(=O)c2cc(C(=O)Nc3ccc(C(C)C)cc3)ccc2F)cc1	0	4	13	5.8*	1	7
Cc1nn(C)cc1CNc1nc(C)c(-c2ccn(CC3COc4ccccc4O3)n2)s1 (stereo not given)	0	-13	-3	3	.	.
NCCNC(=O)/C(=N\O)c1ccccc1	0	15	4	0	.	.
Cc1nc(C)n(-c2ccc(Nc3nccc(-c4cc(F)cc(-c5cnn(C)c5)c4)n3)cc2)n1	0	-1	9	-1	.	.
CCc1ccc2oc(-c3ccc(NC(C)=O)cc3)nc2c1	1	-70	6	1	.	.
COC(=O)c1ccc(NC(=O)CN(c2ccc(F)cc2)S(C)(=O)=O)cc1	1	-11	1	-1	.	.
COc1ccc(NC(=O)Cc2nc3ccccc3[nH]2)cc1	0	38*	3	18*	1	10
Cn1nc(-c2ccnc(Nc3ccc(N4CCOCC4)cc3)c2)cc1Nc1ccccc1	0	-5	-4	5.7*	0	-6
CC(C)(C)OC(=O)N1CCN(C(=S)NC(=O)c2ccccc2[N+](=O)[O-])CC1	0	5	-4	1	.	.
CC(C)(c1ccccc1)c1ccc(OC(=O)Nc2ccc(Cl)c(Cl)c2)cc1	0	-4	-2	5.4*	1	2
Clc1ccc(Cn2ncc3c(N4CCCC4)ncnc32)cc1	1	-3	9	8.4*	0	6
COCCCN=Cc1c(C)[nH]n(-c2ccc(Cl)cc2)c1=O	0	-72	4	3	.	.
Cc1ccc(-n2c(CNS(C)(=O)=O)nnc2SCc2ccc(F)cc2)cc1	0	15	13	4.9*	1	-1
Cc1ccc(C(=O)N/N=C/c2c3ccccc3cc3ccccc23)cn1	0	3	2	2	.	.
CCOC(=O)c1cc2occc2n1CC(=O)N1CCCC1	0	-3	-4	7.4*	1	1
CCNc1cc(C)nc(N2CCN(C(=O)c3c(F)cccc3Cl)CC2)n1	0	2	13	-1	.	.
COc1ccc(S(=O)(=O)Nc2ccc(C)c(C)c2)cc1[N+](=O)[O-]	0	1	10	4	.	.
Cc1ccc2c(CSc3n[nH]c(N)n3)cc(=O)oc2c1C	0	-22	-2	11*	0	9
C1CN(c2nc3nonc3nc2N2CCSCC2)CCO1	0	0	4	8.9*	1	-1
Cc1ccnc(Nc2ccc(N3CCN(C(=O)C4CCCC4)CC3)nn2)c1	1	6	6	5.1*	0	-2

Screening data deposited in PubChem by The Scripps Research Institute Molecular Screening Center.
